The record followed here is PubChem BioAssay AID2401 (Southern Research Specialized Biocontainment Screening …, 2010).

In all, about 2,200 compounds went through this assay and about 530 (24%) were called active.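 The calls were made as follows: active = inhibition above a set limit at one or more concentrations of the dose series; inactive = inhibition under that limit at every dose.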 Not all results are given here. A call without a number means that no potency is given here. Potency and affinity values are given separately.

The experiment is described as follows: nmpC-GFP reporter counter-screen in S. Typhimurium, dose response, counter-screen for PhoP regulon inhibitor project, Salmonella Typhimurium, GFP fluorescence (AID 2401).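 Also: S. typhimurium with Mg-insensitive nmpC-GFP reporter grown at 10 µM Mg2+; drop in reporter fluorescence reflects general culture growth inhibition.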 The settings on record: 4 h; series mostly up to 150 µM.
With `Cn1cc(-c2nnnn2-c2cccc(C(F)(F)F)c2)c(C(F)(F)F)n1`, the result was inactive.
Next, `CCn1c(CNC(=O)c2cccc(C)c2)nc2ccccc21`: “inactive”; `COc1ccccc1-c1c(C#N)c(N)nc2c1CCc1ccccc1-2`: “inactive”; `O=c1cc(Cc2ccccc2)[nH]c(=S)[nH]1`: “inactive”.
Regarding `CCOC(=O)Cc1ccc(NS(=O)(=O)c2ccc(SC)cc2)cc1`, the call was inactive.
Next, `NC1=NC(=Nc2cccc(Cl)c2)c2ccccc21`: “inactive”; `C#CCOc1ccc(/C=C2\SC(=S)N(Cc3cccnc3)C2=O)cc1`: “inactive”.
Consider `COCCNC(=O)c1ccc(C(=O)NCCOC)s1`, for which the result was inactive.
On to `CC(Nc1ccc(Br)cn1)c1cc(Cl)ccc1O` (stereo unspecified), for which the compound was called inactive.
Regarding `COc1cc([N+](=O)[O-])cc(/C=N/NC(=O)c2cccnc2)c1O`, the compound was classed as inactive.
Turning to `COc1ccc(/C=N/NC(=O)c2ccc3c(c2)OCCO3)cc1[N+](=O)[O-]`, the call was inactive.
Turning to `O=C(Nc1cc(C(F)(F)F)ccc1N1CCOCC1)c1ccc(Br)o1`, the outcome was inactive.
Consider `Cc1nc(N2CCN(Cc3ccc4c(c3)OCO4)CC2)nc2c1C(=O)CC(c1ccco1)C2` (stereo unspecified), for which the outcome was inactive.
For `CC1CCN(S(=O)(=O)c2cccc(C(=O)N(C)C3CCS(=O)(=O)C3)c2)CC1` (stereo unspecified), the compound was called inactive.
In the case of `CN1c2ccccc2C(O)=C(C(=O)Nc2ccccc2)S1(=O)=O`, the call was inactive.
As for `O=C(N/N=C/c1ccc(F)cc1)c1cc(-c2ccco2)nc2ccccc12`, the compound was classed as inactive.
Turning to `COC(=O)C1=C(C)N(C)C(=O)/C1=C\c1ccco1`, the outcome was inactive.
Turning to `O=C(COc1ccccc1)NC(=S)Nc1ccc2c3c(cccc13)CC2`, the compound was called inactive.
For `Cc1ccc(C(=O)CSc2ncnc3sc4c(c23)CCCC4)cc1` the value was “inactive”.
For `COc1ccc(N2CCN(C(=O)CN(c3cccc(Br)c3)S(C)(=O)=O)CC2)cc1` the value was “inactive”; for `O=C(/C=C/c1ccco1)Oc1cc(Br)cc(/C=N/NC(=O)c2ccccc2O)c1`, “inactive”; for `CCN1CCN(C(=O)c2ccc3c(=O)n(Cc4ccccc4OC)c(=S)[nH]c3c2)CC1`, “inactive”.
On to `Cc1cc(C)nc(Nc2ccc(N3CCCC3)cc2)n1`, for which the compound was called inactive.
With `O=C(NCCc1ccccc1)c1ccc2nc(-c3ccco3)c(-c3ccco3)nc2c1`, the compound was called inactive.
Consider `Clc1ccc(OCCn2ccnc2)c(Br)c1`, for which the compound was classed as inactive.
Regarding `O=C(NC1CCN(C(=O)N2c3ccccc3Sc3ccccc32)CC1)c1ccco1`, the compound was classed as inactive.
On to `CCn1c2ccccc2c2cc(C3N=C(N)Nc4nc5ccccc5n43)ccc21` (stereo unspecified), for which the call was inactive.
With `O=C(CN1CCN(c2ccccn2)CC1)Nc1ccc(Oc2ccccc2)cc1`, the call was inactive.
`COc1ccc(OC)c(C2=Nn3c(nnc3-c3cc(OC)c(OC)c(OC)c3)SC2)c1`: the compound was classed as inactive.
For `O=C1CCCc2nc(N3CCN(Cc4ccccc4)CC3)ncc21` the value was “inactive”; for `COc1ccc(Nc2sc(C(=O)Nc3cccc(Cl)c3)c(N)c2C(=O)Nc2ccccc2OC)cc1`, “inactive”; for `O=S(=O)(c1ccc(F)c2ccccc12)N1CCCCC1`, “inactive”.
On to `Cn1ccnc1SCC(=O)Nc1sccc1C#N`, for which the result was inactive.
For the compound `Cn1cc(C(CC(=O)O)C(=O)O)c2ccccc21` (stereo unspecified), the compound was classed as inactive.
Next, `c1ccc2c(N3CCCCCC3)nc(-c3ccncc3)nc2c1`: “inactive”; `CCOC(=O)c1cnc2ccc(OCC)cc2c1N1CCN(c2ccccc2)CC1`: “inactive”.
On to `Cc1ccc(NC(=O)CCCSc2nc3ccccc3[nH]2)cc1`, for which the outcome was inactive.
For `CCN(CCO)Cc1csc2ccccc12` the value was “inactive”; for `CC(C)CCNC(=O)C12CN(Cc3ccccc3)CC1C(c1cccc([N+](=O)[O-])c1)=NO2` (stereo unspecified), “inactive”; for `CCCn1c(NCc2c[nH]c3ccccc23)nc2ccccc21`, “inactive”.
`COc1ccc(-c2cc(C(=O)Nc3ccc(S(=O)(=O)Nc4ncccn4)cc3)c3ccccc3n2)cc1`: the outcome was inactive.
Take `Nc1nc(C2CCCCC2)cs1`: the result was inactive.
As to `Clc1ccc(-n2ncc3c(NCc4cccs4)ncnc32)cc1`, the call was inactive.
Next, `CC(C)Cc1nc2ccc(N)cc2[nH]1`: “inactive”.
For the compound `COc1cccc(-c2nnc3sc(-c4ccc(C)cc4)nn23)c1`, the result was inactive.
In the case of `Cc1nc2c(C(=O)NCCC(C)C)c[nH]n2c(=O)c1Cc1ccccc1F`, the result was inactive.
`CC(C)(C)NC(=O)CSc1nnc(-c2ccncc2)o1`: the outcome was inactive.
Consider `CCCCCCC(=O)N(O)C1CC(=O)N(c2ccc(C)cc2)C1=O` (stereo unspecified), for which the result was inactive.
For `O=C(c1ccco1)[C@@H]1[C@@H]2C(=O)N(c3ccc(F)cc3)C(=O)[C@@H]2[C@H]2C=Cc3ccccc3N21` the value was “inactive”; for `CCC(=O)NC1=C(NC(C)c2ccccc2)C(=O)c2ccccc2C1=O` (stereo unspecified), “inactive”; for `O=S(=O)(c1ccc(NC(=S)Nc2ccc3c(c2)OCO3)cc1)N1CCOCC1`, “inactive”.
In the case of `Nc1ccc(N(c2ccccc2)c2ccc(N)cc2)cc1`, the outcome was inactive.
In the case of `CSc1nsc(SCC(=O)Nc2ccc(C(C)=O)cc2)n1`, the compound was called inactive.
Next, `O=C(Cc1cccs1)N(c1ccccc1)C1C=CS(=O)(=O)C1` (stereo unspecified): “inactive”.
Turning to `O=C(OCC(=O)c1ccc(S(=O)(=O)N2CCCC2)cc1)C1=COCCO1`, the call was inactive.
Take `NNC(=S)Nc1ccc(Cl)cc1`: the result was inactive.
Take `COc1ccc2cc(C#N)c(NC(C)C)nc2c1`: the compound was called inactive.
For `NC(=S)c1cc2ccc(O)cc2oc1=O`, the call was inactive.
With `Cc1ccc(NC(=S)NCCc2ccccc2)c(C)c1`, the outcome was inactive.
Next, `CNC(=O)CSc1nnc(-c2cccnc2)n1CCc1ccccc1`: “inactive”; `COc1nc(N(c2ccccc2)c2ccccc2)nc(-n2ccnc2)n1`: “inactive”; `COc1cc(CNc2ccc(CNc3ncn[nH]3)cc2)ccc1OCc1ccccc1`: “inactive”.
With `CCc1cccc(NC(=O)CCCSc2nc3ccccc3[nH]2)c1`, the result was inactive.
Consider `CC(C)Nc1cc(C(F)(F)F)nc(-c2ccccn2)n1`, for which the outcome was inactive.
Next, `O=C1c2ccccc2C(=O)N1Cc1nc(-c2ccccn2)no1`: “inactive”; `S=c1nc(-c2ccccc2)oc2c1CCCC2`: “inactive”; `c1ccc(-c2ncnc3nc4n(c23)CCC4)cc1`: “inactive”.
As for `O=C(Nc1cccc2ccccc12)OC1C=CS(=O)(=O)C1` (stereo unspecified), the result was inactive.
For the compound `Cc1cccc(-n2c(SCC(N)=O)nc3c(c2=O)C2(CCCC2)Cc2ccccc2-3)c1`, the outcome was inactive.
On to `COc1ccc(Nc2nc(-c3cccc([N+](=O)[O-])c3)nc3ccccc23)cc1`, for which the compound was called inactive.
As to `C=CCSc1nnc(-c2ccc(Cl)cc2Cl)o1`, the call was inactive.
With `c1ccc(-c2nnc(SCCC3OCCCO3)o2)cc1`, the call was inactive.
`COc1ccc(S(=O)(=O)n2nc(OC(=O)c3ccccc3Br)cc2N)cc1`: the compound was called inactive.
In the case of `CCC(=O)c1ccc(OCC(O)CNCc2ccc(F)cc2)cc1` (stereo unspecified), the compound was classed as inactive.
For the compound `COc1ccc(N(C(=O)CCl)C(C(=O)NCCc2ccccc2)c2cccs2)cc1` (stereo unspecified), the result was inactive.
Next, `COc1cccc(OCC(O)CN2CCN(c3ccccn3)CC2)c1` (stereo unspecified): “inactive”; `COc1ccc(NC2=Nc3cccc4cccc2c34)cc1`: “inactive”.
Consider `Cc1cc(Nc2ccccc2)nc2cc(O)ccc12`, for which the outcome was inactive.
Turning to `COc1ccc(C2=C(Nc3ccc(C)cc3)c3ccccc3C2=O)cc1`, the result was inactive.
On to `Cc1cc(=O)oc2cc(OCC(O)CN3CCc4ccccc4C3)ccc12` (stereo unspecified), for which the compound was classed as inactive.
In the case of `C=CCN(C(=O)c1cccc(S(=O)(=O)N2CCN(C)CC2)c1)c1nc(-c2ccccc2)cs1`, the result was inactive.
In the case of `O=C(O)CCc1nnc2n(Cc3ccc(F)cc3)c(=O)c3ccccc3n12`, the outcome was inactive.
As for `Cc1nc(-c2ccccn2)sc1C(=O)Nc1ccc(F)cc1F`, the call was inactive.
With `CN(C(=O)/C=C/c1ccccc1)C1CCS(=O)(=O)C1` (stereo unspecified), the call was inactive.
For `COc1ccccc1N1CCN(c2ccc(-c3ccccc3)nn2)CC1`, the compound was called inactive.
Regarding `COc1cc(CNCc2ccccn2)ccc1OCC(=O)NC(C)(C)C`, the result was inactive.
Consider `Cc1ccc(NS(=O)(=O)c2ccccc2)c2c1CC(C)(C)O2`, for which the compound was called inactive.
Take `Cc1cc(C)nc(N(C#N)C(C)C(=O)N(C)C)n1` (stereo unspecified): the compound was called inactive.
`Cc1cc2cc(CCNC(=O)c3cccs3)c(=O)[nH]c2cc1C`: the compound was called inactive.
Turning to `Cc1ccc(C(=O)Nc2ccccc2C(N)=O)o1`, the result was inactive.
On to `COc1cccc(Cn2cnc3c(NS(=O)(=O)c4cccc(Cl)c4Cl)c(C)c(C)cc32)c1`, for which the call was inactive.
In the case of `Cc1[nH]c2ccccc2c1C(=O)CN1CCSCC1`, the compound was called inactive.
Take `CC(C)(C)c1ccc(NC(=O)COC(=O)c2ccc([N+](=O)[O-])s2)cc1`: the result was inactive.
On to `Cc1cc(=O)oc(C)c1C(=O)NCc1cccnc1`, for which the result was inactive.
Consider `Cc1nn(CCOc2ccccc2)c(=O)n1-c1ccc(F)cc1`, for which the compound was called inactive.
On to `O=C(NCc1ccco1)c1c2c(nc3ccccc13)CCC2`, for which the outcome was inactive.
Turning to `Cc1cccc(OCC(=O)NNc2c3ccccc3nc3ccccc23)c1`, the outcome was inactive.
For `Cc1ccc(C(=O)NNc2c3ccccc3nc3ccccc23)cc1` the value was “inactive”.
As to `Cc1cccc(NC(=O)Cn2c(/C=C/c3ccccc3)nc3ccccc32)c1`, the call was inactive.
For the compound `Cc1ccc(CSCc2nc3ccccc3[nH]2)cc1`, the outcome was inactive.
Take `Cc1ccccc1NC(=O)c1sc2nc3c(c(-c4ccco4)c2c1N)CCC3`: the compound was called inactive.
As to `Cn1c(-c2ccc3c(c2)OCO3)cnc1NCc1cccc(Cl)c1`, the outcome was inactive.
`CC(=O)c1c(C)n([O-])c2ccccc2[n+]1=O`: the outcome was inactive.
As for `COC(=O)c1sccc1NC(=O)C1C2C=CC(O2)C1C(=O)O` (stereo unspecified), the outcome was inactive.
For `COC(=O)c1ccc2nc(C(F)(F)F)[nH]c2c1` the value was “inactive”.
With `N#CCCN(C(=O)CN1C(=O)NC2(CCCC2)C1=O)c1ccccc1F`, the outcome was inactive.
Turning to `O=C1C(Nc2ccccc2)=C/C(=N/S(=O)(=O)c2cccs2)c2ccccc21`, the result was inactive.
Consider `COc1cc(C=O)ccc1OCCCOc1ccccc1[N+](=O)[O-]`, for which the compound was classed as inactive.
For the compound `Cc1snc(S(=O)(=O)/C(C#N)=N\Nc2ccccc2)c1C#N`, the call was inactive.
As to `C(=Nc1ccc(Nc2ccccc2)cc1)c1ccc2ccccc2c1`, the result was inactive.
On to `Cc1ccsc1C=Nc1ccc(O)cc1`, for which the compound was called inactive.
Turning to `Cc1nnc(NC(=O)CSc2ncnc3scc(-c4ccccc4)c23)s1`, the call was inactive.
`Cc1onc(-c2c(F)cccc2Cl)c1C(=O)Nc1cccc(Cn2cccn2)c1`: the compound was classed as inactive.
Turning to `CCOc1ccc(NC(=O)CCC(=O)n2nc(C)cc2C)cc1`, the compound was classed as inactive.
Next, `COc1nccnc1NS(=O)(=O)c1ccc(NC(=S)NC(=O)c2cccnc2)cc1`: “inactive”; `COc1cc(OC)c(C(=O)Nc2ccc(S(=O)(=O)Nc3ncccn3)cc2)cc1OC`: “inactive”.
